Our source for the AC50 and outcome values is PubChem BioAssay (EPA / NIEHS).

Active and inactive are the calls of the source. How the source made its calls: active means hit-call score of the fitted dose curve at least 0.9, where 1 is the maximum; inactive means score below 0.9.

Sequence of Aryl hydrocarbon receptor (Homo sapiens) (P35869 whole entry, looked up): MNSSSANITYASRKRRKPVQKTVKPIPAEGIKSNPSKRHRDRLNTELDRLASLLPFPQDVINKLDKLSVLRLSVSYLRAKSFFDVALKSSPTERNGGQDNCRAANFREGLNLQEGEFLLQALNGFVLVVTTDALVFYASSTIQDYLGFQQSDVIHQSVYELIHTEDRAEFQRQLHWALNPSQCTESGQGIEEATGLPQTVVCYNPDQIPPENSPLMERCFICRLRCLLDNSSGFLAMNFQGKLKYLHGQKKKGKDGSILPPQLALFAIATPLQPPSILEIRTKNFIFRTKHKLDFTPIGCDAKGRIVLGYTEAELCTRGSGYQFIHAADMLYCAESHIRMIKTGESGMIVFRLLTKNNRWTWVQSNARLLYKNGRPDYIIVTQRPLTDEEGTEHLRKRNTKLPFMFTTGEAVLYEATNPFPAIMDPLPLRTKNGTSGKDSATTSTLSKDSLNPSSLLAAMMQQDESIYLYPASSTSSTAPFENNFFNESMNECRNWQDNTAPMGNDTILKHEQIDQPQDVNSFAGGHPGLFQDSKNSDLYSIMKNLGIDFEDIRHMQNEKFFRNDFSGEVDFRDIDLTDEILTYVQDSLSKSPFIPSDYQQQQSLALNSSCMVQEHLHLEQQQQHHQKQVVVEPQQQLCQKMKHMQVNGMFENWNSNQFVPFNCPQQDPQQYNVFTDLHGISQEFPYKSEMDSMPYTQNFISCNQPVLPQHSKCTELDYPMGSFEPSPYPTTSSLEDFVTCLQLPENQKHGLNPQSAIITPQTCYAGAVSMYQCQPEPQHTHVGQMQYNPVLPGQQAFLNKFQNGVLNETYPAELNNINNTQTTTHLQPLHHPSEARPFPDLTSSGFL

The first test concerns the target Aryl hydrocarbon receptor (Homo sapiens) (UniProt P35869). The experiment in a line: ATG_Ahr_CIS: Attagene CIS-FACTORIAL HepG2 Assay for human Aryl Hydrocarbon Receptor (Ahr) (AID 2282930). To be noted: HepG2 AhR cis-factorial reporter transcription; actives raise or lower the signal. Put shortly: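 Reporter mRNA levels, quantified by RT-PCR and fluorescent capillary electrophoresis, reflect endogenous AhR transcriptional activity in HepG2 cells carrying transfected cis-promoter reporter constructs. Readout at 24 h post-dose; gain or loss fitted against DMSO baseline.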
`c1ccc2cnccc2c1`: the AC50 (in general, the concentration at which the activity in the assay is half-maximal) was 61.1 µM (active). On to `O=C(C=Cc1ccccc1)OCCc1ccccc1`, for which the result was inactive. `CCC(C)N` (configuration not stated): the result was inactive. In the case of `CCCCCCOC(=O)CCCCC(=O)OCCCCCC`, the call was inactive. For the compound `CCCC/C=C/C=C\C=O`, the compound was called inactive. Same read-out and setting: then `Oc1c(Cl)cc(Cl)c(Cl)c1Cl`, with “inactive”; and `CCC(=O)C1CC(C(C)C)CC=C1C` (configuration not stated), with “inactive”. Same read-out and setting: then `O=C1CCCCCCCCCCCN1`, with “inactive”; and `CC(=O)OCC=C(C)C`, with “inactive”. For the compound `N=C1C=CC(=C(c2ccc(N)cc2)c2ccc(N)cc2)C=C1`, the half-maximal activity concentration (AC50) was 8.36 µM (active). For the compound `CO[Si](CCCS)(OC)OC`, the compound was called inactive. Same read-out and setting: then `CCCCCCCO`, with “inactive”. As for `CC1CCC(=O)C1=O` (configuration not stated), the outcome was inactive.

Consider `CCOC(=O)c1ccc(C)cc1`, for which the outcome was inactive. Same read-out and setting: to `CC(C)(C)N` belongs “inactive”; to `COC(Cc1ccccc1)OC`, “inactive”. For `CCOC(=O)[C@H](O)[C@@H](O)C(=O)OCC`, the call was inactive. Turning to `CCCC=C(C=O)CC`, the AC50 was 100 µM (active).

`CC(C)c1cc(C(C)C)cc(C(C)C)c1`: the compound was called inactive. Consider `O=C(O[C@@H]1Cc2c(O)cc(O)cc2O[C@@H]1c1cc(O)c(O)c(O)c1)c1cc(O)c(O)c(O)c1`, for which the outcome was inactive. With `CC1=NN(c2ccc(S(=O)(=O)O)cc2)C(=O)C1N=Nc1ccccc1` (configuration not stated), the AC50 is 10.7 µM (active). `CC(=O)CCC=C(C)C`: the compound was called inactive. As for `COc1ccc(C(=O)/C(Br)=C\C(=O)O)cc1`, the outcome was inactive.

Take `CCOC(=O)CC(=O)c1ccccc1`: the result was inactive. The same measure, in the same setting: to `CC(c1cc(C(C)(C)C)cc(C(C)(C)C)c1O)c1cc(C(C)(C)C)cc(C(C)(C)C)c1O` belongs “inactive”; to `Cc1ccc(C)c(OCCCC(C)(C)C(=O)O)c1`, “inactive”. Consider `Nc1cccc(N)n1`, for which the AC50 was 52.3 µM (active).

`Cc1cc(C)c(C=O)c(C)c1`: the outcome was inactive.

Turning to `CC1C(C)(C)C2=C(C(=O)CCC2)C1(C)C` (configuration not stated), the compound was called inactive.

As for `CCN1CCCC1=O`, the compound was classed as inactive. Consider `Oc1ccc(-c2ccccc2)c(Cl)c1`, for which the outcome was inactive. As for `CCCCCCCCCC(C)=O`, the call was inactive.

Test system in a further test: not listed separately
The experiment in a line: ATG_AP_1_CIS: Attagene CIS-FACTORIAL HepG2 Assay for human Activator Protein 1 (AP-1) (AID 2282931). To be noted: HepG2 Attagene cis-factorial AP-1 reporter mRNA; actives raise or lower the signal. The method in brief:
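Readout is reporter transcript level from endogenous transcription factor activity, quantified by RT-PCR with fluorescent primer extension and capillary electrophoresis. Transiently transfected HepG2 cells, 24 h exposure. Curves fitted both directions versus DMSO.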
Regarding `CC1=CCC2CC1C2(C)C` (configuration not stated), the compound was called inactive.

As for `c1ccc2cnccc2c1`, the outcome was inactive.

Take `CCCCCCCCCCCCc1ccc(O)cc1`: the call was inactive. On the same count and under the same terms, to `O=C(C=Cc1ccccc1)OCCc1ccccc1` belongs “inactive”. The same measure, in the same setting: then `CCC(C)N` (configuration not stated), with “inactive”.

Consider `CCCCCCOC(=O)CCCCC(=O)OCCCCCC`, for which the compound was classed as inactive.

On to `CCCC/C=C/C=C\C=O`, for which the AC50 was 149 µM (active). For `Oc1c(Cl)cc(Cl)c(Cl)c1Cl`, the result was inactive. In the case of `CN(C)c1ccc2nc3ccc(=[N+](C)C)cc-3sc2c1`, the AC50 was 19.8 µM (active). Regarding `CCC(=O)C1CC(C(C)C)CC=C1C` (configuration not stated), the outcome was inactive. Still for that read-out and setting: then `O=C1CCCCCCCCCCCN1`, with “inactive”. On to `CC(=O)OCC=C(C)C`, for which the call was inactive. Regarding `CC(C=O)c1ccccc1` (configuration not stated), the compound was classed as inactive. On to `N=C1C=CC(=C(c2ccc(N)cc2)c2ccc(N)cc2)C=C1`, for which the result was inactive. As for `CO[Si](CCCS)(OC)OC`, the result was inactive. Regarding `CCCCCCCO`, the result was inactive.

As for `CCOC(=O)c1ccc(C)cc1`, the call was inactive.

As for `CC(C)(C)N`, the compound was called inactive.

Turning to `COC(Cc1ccccc1)OC`, the compound was classed as inactive.

With `CC1(C)CCC[C@]2(C)[C@H]3CC(=O)O[C@]3(C)CC[C@@H]12`, the compound was classed as inactive.

Regarding `CCOC(=O)[C@H](O)[C@@H](O)C(=O)OCC`, the result was inactive. `CCCC=C(C=O)CC`: the compound was classed as inactive. On to `O=C(O[C@@H]1Cc2c(O)cc(O)cc2O[C@@H]1c1cc(O)c(O)c(O)c1)c1cc(O)c(O)c(O)c1`, for which the AC50 was 72.5 µM (active). For `CC1=NN(c2ccc(S(=O)(=O)O)cc2)C(=O)C1N=Nc1ccccc1` (configuration not stated), the call was inactive. As to `CC(=O)CCC=C(C)C`, the call was inactive. Turning to `COc1ccc(C(=O)/C(Br)=C\C(=O)O)cc1`, the AC50 is 26.4 µM (active). Turning to `CCOC(=O)CC(=O)c1ccccc1`, the compound was classed as inactive. Still for that read-out and setting: then `CC(c1cc(C(C)(C)C)cc(C(C)(C)C)c1O)c1cc(C(C)(C)C)cc(C(C)(C)C)c1O`, with “inactive”; and `Cc1ccc(C)c(OCCCC(C)(C)C(=O)O)c1`, with “inactive”; and `Nc1cccc(N)n1`, with “inactive”. For `Cc1cc(C)c(C=O)c(C)c1`, the compound was called inactive. In the case of `CC1C(C)(C)C2=C(C(=O)CCC2)C1(C)C` (configuration not stated), the call was inactive. On to `CCN1CCCC1=O`, for which the outcome was inactive.

Turning to `Oc1ccc(-c2ccccc2)c(Cl)c1`, the AC50 is 60.2 µM (active). As for `CCCCCCCCCC(C)=O`, the call was inactive.
